These results are taken from PubChem BioAssay AID1159580 (chemical genetic matrix, 2015).

The assay is described as follows: chemical genetic growth profiling, strain panel (AID 1159580).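 Note: tested at 20 µM; growth read once vehicle control cultures reached saturation at 30 °C; 1 = growth at the plate median or of vehicle wells; lower values mean less growth of the strain.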 Conditions: S. cerevisiae deletion strains, growth OD.

The whole screen tested about 5,500 compounds, of which about 2,000 (36%) were called active. Another 18% or so got no clear call; they are omitted. The list shows a part of the results. Unmarked numbers belong to inactive results. Cut-off read from the data, not from the text of the source: active = normalized growth mostly below about 0.91 (no sharp cut-off); inconclusive = no clear call, values can overlap the other calls; inactive = mostly above about 0.92.

In the case of `OCCN1CCN(CC/C=C2/c3ccccc3Sc3ccc(C(F)(F)F)cc32)CC1`, the normalized growth (locus YAL040C, strain CLN3, hits give low values) was 1.04; the normalized growth (locus YCL061C, strain MRC1 (second series), hits give low values) was 0.973; the normalized growth (locus YDR363W, strain ESC2, hits give low values) is 0.923; the normalized growth (locus YER002W, strain NOP16, hits give low values) was 1.01; the normalized growth (locus YGR078C, strain PAC10, hits give low values) was 0.975; the normalized growth (locus YJR075W, strain HOC1, hits give low values) was 0.942. The normalized growth (locus YNL128W, strain TEP1, hits give low values) is 1.02; the normalized growth (locus YNL175C, strain NOP13, hits give low values) was 1.07; the normalized growth (locus YNL197C, strain WHI3, hits give low values) is 1.02; the normalized growth (locus YNL224C, strain SQS1, hits give low values) is 1.05; the normalized growth (locus YNL322C, strain KRE1, hits give low values) is 0.974; the normalized growth (locus YOR083W, strain WHI5 (second series), hits give low values) was 0.887. In addition, the normalized growth (locus YPL055C, strain LGE1, hits give low values) is 0.87 (active).
